Tg IFNy HTS – T. gondii growth inhibition under IFN-gamma; activity change, negative = inhibition, % (no concentration beside the values); hit rate 3.8% among 69,000; Toxoplasma gondii growth in IFN-gamma-treated host cells; active compounds read low; in the data active = activity change below about -70%, passing the limit was not always enough;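 note: host cells are HeLa cells infected with Toxoplasma gondii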
Hits are given with their value; ! = not confirmed by another sample. The entries come from a sample that favours hits as a whole.

Screening COc1cccc(-c2nc(Cn3c(=O)c4cccnc4n(-c4ccccc4)c3=O)c(C)o2)c1OC returned Tg IFNy HTS inactive.
CCc1noc(C)c1C(=O)N1CCC(C(=O)NCCc2ccc(Cl)cc2)C1 (stereo not given) was read as Tg IFNy HTS inactive.
Screening Cc1nc(-c2ccc(F)cc2)sc1-c1ccc(SCc2ccc(F)cc2)nn1 returned Tg IFNy HTS inactive.
O=C(NC(c1nccs1)C1CCCN(Cc2cccc(F)c2)C1)c1ccccc1 (stereo not given) was read as Tg IFNy HTS inactive.
`C[C@H](CO)N1C[C@H](C)[C@@H](CN(C)C(=O)Cc2cccnc2)Oc2cc(C#Cc3ccccc3F)ccc2S1(=O)=O` gave Tg IFNy HTS -108.
`O=C(Nc1cccnc1)c1cc(-c2cnc(-c3ccccc3)nc2)cn1CC1CC1` gave Tg IFNy HTS -77.
For Cn1c(=O)c(-c2nc(-c3cccc(Cl)c3)no2)c(O)c2ccccc21 the results were Tg IFNy HTS inactive.
`Cc1cc(C)c(CN2CCN(Cc3ncccc3C)CC2)c(-n2cccn2)c1` gave Tg IFNy HTS inactive.
For CN(C)c1ncc2c(n1)[C@H]1CN(Cc3ccccc3F)C[C@@H]1S(=O)(=O)C2 the results were Tg IFNy HTS -103.
`CCn1c(SCc2nc(-c3cccc(Cl)c3)oc2C)nc2c(=O)[nH]cnc21` gave Tg IFNy HTS inactive.
For COc1cccc(-c2ccc3c(c2)O[C@@H](CN(C)Cc2cccnc2)[C@H](C)CN([C@@H](C)CO)S3(=O)=O)c1 the results were Tg IFNy HTS -95.
FC(F)(F)c1cccc(NC(=S)Nc2csc(C(F)(F)F)c2-c2ccccc2)c1 was read as Tg IFNy HTS -97.
Cc1ccc(C(=O)N2CCOCC3(CCC(CN(C)C)O3)C2)cn1 (stereo not given) was read as Tg IFNy HTS inactive.
For CNC(=O)C1Cn2ccnc2C2(CCN(Cc3ccc(C)s3)CC2)O1 (stereo not given) the results were Tg IFNy HTS inactive.
COc1ccc(Nc2nc(-c3nnc(-c4ccc(C)cc4)o3)nc3ccccc23)cc1Cl was read as Tg IFNy HTS inactive.
COc1ccc(C2CN=NC23CSc2ccccc2C3=O)cc1 (stereo not given) was read as Tg IFNy HTS -82.
For Cc1cc(C)n(Cc2nc(-c3ccc(NC(=O)/C=C/c4ccccc4)cc3)oc2C)n1 the results were Tg IFNy HTS inactive.
CCCCCCCCCCCCCCCC[N+](C)(C)CCN(Cc1ccc(OC)cc1)c1ncccn1 was read as Tg IFNy HTS -84.
`Cc1cccn2cc(C(=O)Nc3cccc(N4CCCCS4(=O)=O)c3)nc12` gave Tg IFNy HTS inactive.
Cc1[nH]c(=O)[nH]c(=O)c1-c1ccc(C(C)N2CCCC2)cc1 (stereo not given) was read as Tg IFNy HTS inactive.
Screening OC1(c2ccc(F)cc2)Cc2ccccc2C2=NCCN21 (stereo not given) returned Tg IFNy HTS inactive.
Screening COc1ccc(Nc2nc(-c3nnc(-c4cccc(C)c4)o3)nc3ccccc23)cc1 returned Tg IFNy HTS inactive.
Screening Cc1nc(CN2Cc3ccnn3CC(C(=O)N(C)C)C2)cs1 (stereo not given) returned Tg IFNy HTS inactive.
Screening CCOC(=O)c1cn[nH]c1NC(=S)Nc1cccc(C(F)(F)F)c1 returned Tg IFNy HTS inactive.
CC1CCN(Cc2ccnc(-c3cccnc3)n2)CC1 was read as Tg IFNy HTS inactive.
Cc1nn(C)c(Cl)c1CN1CCN(c2nnc(C(F)(F)F)s2)CC1 was read as Tg IFNy HTS inactive.
For CCCN(CC)C(=O)c1ccc2onc(-c3coc(CC)n3)c2c1 the results were Tg IFNy HTS inactive.
For O=C(c1cccc(F)c1)N1CCC2(CC(Oc3cccnc3)CO2)C1 (stereo not given) the results were Tg IFNy HTS inactive.
For COC[C@H]1CCC[C@]12CN(C(=O)c1ccno1)CCO2 the results were Tg IFNy HTS inactive.
Cc1ccc(C2(O)CCN(C(=O)c3cc(-c4ccncc4)n[nH]3)CC2)nc1 was read as Tg IFNy HTS inactive.
CCCCc1nnc(NC(=O)C2CC(=O)N(CCc3c[nH]c4ccc(OC)cc34)C2)s1 (stereo not given) was read as Tg IFNy HTS inactive.
`Cn1nc(CN2CCCC2)c2c1CN(S(=O)(=O)Cc1ccccc1)CC2` gave Tg IFNy HTS inactive.
`CC(C)C1CN(C(=O)CCc2ccncc2)CCCN1Cc1ccc(F)cc1` (stereo not given) gave Tg IFNy HTS inactive.
For O=C1CSC(=O)N1C/C=C/CN1C(=O)CSC1=O the results were Tg IFNy HTS inactive.
Screening C=CCn1c(=O)c(C(=O)NCc2cccs2)c(O)c2ccccc21 returned Tg IFNy HTS inactive.
For COc1ccc(S(=O)(=O)N2CCC(c3nc(C(=O)N(C)C)c(C)o3)CC2)cc1 the results were Tg IFNy HTS inactive.
COc1ccc(-c2nc(CCNC(=O)c3ccccc3Br)cs2)cc1 was read as Tg IFNy HTS inactive.
`CCCN(CC#Cc1ccccc1)C(=O)c1ccc(CO)cc1` gave Tg IFNy HTS inactive.
Screening COc1ccc2[nH]c(=O)c(CNc3ccc(-c4nc5ccc(C)cc5[nH]4)cc3)cc2c1 returned Tg IFNy HTS inactive.
`CS(=O)(=O)CC(=O)N1CCN(C2Cc3ccccc3C2)CC1` gave Tg IFNy HTS inactive.
`CN(C)CCN1CCN(C)C2(CCN(C(=O)c3ccn[nH]3)CC2)C1=O` gave Tg IFNy HTS inactive.
NC(=S)N/N=C/c1ncccc1N was read as Tg IFNy HTS -80.
`COc1ccc(S(=O)(=O)N2CCC(c3n[nH]c(=O)cc3-c3cc(C)no3)CC2)cc1` gave Tg IFNy HTS inactive.
COc1cccc(-c2nc3c(s2)CN(S(=O)(=O)c2ccc(F)cc2)CC3)c1 was read as Tg IFNy HTS -79.
Screening COc1ccccc1-c1noc(C2CCCN2C(=O)c2sc(C)nc2C)n1 (stereo not given) returned Tg IFNy HTS inactive.
Screening CC1CCc2c(sc(NC(=O)CCn3c(=O)sc4ccccc43)c2C(N)=O)C1 (stereo not given) returned Tg IFNy HTS inactive.
Screening CCOC(=O)c1nn(CCCc2ccccc2)c2c1CN(C(=O)c1noc3c1CCCC3)CC2 returned Tg IFNy HTS inactive.
For Cc1nc(CN2CCOCC3(CNCCO3)C2)cs1 (stereo not given) the results were Tg IFNy HTS -90.
CSc1cccc(NC(=O)N2CCCCC2CCN2CCCC2=O)c1 (stereo not given) was read as Tg IFNy HTS inactive.
COc1cccc(CNC(=O)c2cc3c(s2)CCN3C(=O)c2ccc(F)cc2)c1 was read as Tg IFNy HTS -87.
`COc1ccc(-c2c(C)nc3ccc(Cl)cc3c2-c2ccccc2)cc1OC` gave Tg IFNy HTS -95.
O=C1CCCN1CCCC(=O)N1C2CCC1Cn1c(nc3ccccc3c1=O)C2 (stereo not given) was read as Tg IFNy HTS inactive.
O=C1N(Cc2cccnc2)C(=O)C2(CCN(Cc3cc4ccccc4o3)CC2)N1CCc1ccccc1 was read as Tg IFNy HTS -86.
For Cc1nn(C)cc1NC(=O)CC1CCN(CCc2ccccc2)CC1 the results were Tg IFNy HTS inactive.
For COc1ccc(-c2nc3c(s2)CN(C(=O)Nc2ccccc2C(F)(F)F)CC3)cc1 the results were Tg IFNy HTS inactive.
CNC(=O)c1cc(Oc2ccc(NC(=O)Nc3ccc(Cl)c(C(F)(F)F)c3)c(F)c2)ccn1 was read as Tg IFNy HTS -81.
Cc1ccc2c(c1)NC1(CCN(S(=O)(=O)c3ccc4c(c3)oc(=O)n4C)CC1)c1cccn1-2 was read as Tg IFNy HTS inactive.
Screening Cc1oc(-c2ccc(OC(C)C)cc2)nc1CSc1nc2ncccc2o1 returned Tg IFNy HTS -96.
`CCN1CCCC1CN(Cc1ccccn1)Cc1n[nH]nc1-c1ccccc1` (stereo not given) gave Tg IFNy HTS inactive.
`CN(C)CC(=O)N1CCCn2cnc(CNc3ncccn3)c2C1` gave Tg IFNy HTS inactive.
For COc1ccc2c(c1)c(C1=C(c3c[nH]c4ccccc34)C(=O)NC1=O)cn2CCCN(C)C the results were Tg IFNy HTS inactive.
CCc1nc(-c2cccc(-n3ccnc3-c3nccn3C)c2)n[nH]1 was read as Tg IFNy HTS inactive.
